# Screens from PubChem BioAssay.
# Sampled rows, rich in hits. Any-hit rate of the full collection: about 31%.
# CYP2C19 inh: blockers of cytochrome P450 2C19 activity – biochemical, luminescence, ADME assay, primary screen | P33261 | CYP2C19 Supersomes, luciferin-H EGE luminescence, 30 min | inhibition, % at 5 µM | actives 21% (n = 96,000);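 active means CYP2C19 inhibition above a set limit at 5 µM in the primary screen, cut at about 50% in these data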;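 further: plate controls were negative control wells for no effect and 2.5 mM tranylcypromine positive control for full effect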
# Target sequence (P33261 whole entry, looked up): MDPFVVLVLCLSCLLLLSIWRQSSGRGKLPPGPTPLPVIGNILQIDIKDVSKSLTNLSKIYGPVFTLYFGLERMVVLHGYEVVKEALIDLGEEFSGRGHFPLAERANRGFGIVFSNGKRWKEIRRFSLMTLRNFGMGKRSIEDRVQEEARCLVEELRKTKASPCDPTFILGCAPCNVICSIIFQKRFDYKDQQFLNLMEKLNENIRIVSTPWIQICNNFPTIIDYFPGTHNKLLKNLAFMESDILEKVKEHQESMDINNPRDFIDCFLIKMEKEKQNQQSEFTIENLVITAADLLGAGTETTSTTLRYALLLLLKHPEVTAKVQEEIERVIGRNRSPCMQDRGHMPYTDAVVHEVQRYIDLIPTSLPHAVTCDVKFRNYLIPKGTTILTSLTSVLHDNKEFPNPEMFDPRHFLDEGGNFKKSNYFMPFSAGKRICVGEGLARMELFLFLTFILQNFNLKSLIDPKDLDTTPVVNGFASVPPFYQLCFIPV
# CYP2C19 activ: human CYP2C19 activators, primary screen, biochemical, luminescence. recombinant CYP2C19, luciferin-H EGE luminescence; active compounds read high; 0 = fully inhibited enzyme, 1 = untreated enzyme. activation factor at 5 µM. 96,000 tested, under 10 active;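 active means activation factor of at least 2 at 5 µM in the primary screen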;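 further: 0 = wells with 2.5 mM tranylcypromine and 1 = vehicle-only wells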
# CYP2C9 activ: human CYP2C9 activators, primary screen, biochemical, luminescence; activation factor at 5 µM; recombinant CYP2C9, luciferin-H conversion; active compounds read high; factor 1 = untreated enzyme, 0 = blocked; AID 1024, 2008; actives 1.4% (n = 96,000); Cytochrome P450 2C9 (Homo sapiens), P11712;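 active means activation factor of 2 or more for CYP2C9 at a 5 µM dose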;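 further: 0 = sulfaphenazole-blocked wells and 1 = vehicle-only wells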
# CYP2C9 inhib: blockers of cytochrome P450 2C9 activity – biochemical, luminescence, ADME assay, primary screen. inhibition, % at 5 µM. actives 20% (n = 96,000). P11712. CYP2C9 Supersomes, luciferin-H conversion;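 active means blocking of liver enzyme CYP2C9 beyond about 50% at 5 µM, limit read from the data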
# Numbers without * were called inactive.
SMILES,CYP2C19 inh,CYP2C19 activ,CYP2C9 activ,CYP2C9 inhib
O=C(NC(=S)Nc1ccccc1)c1csnn1,34,0.7,1.1,-7
O=C(COC(=O)c1ccccn1)Nc1ncc(C(F)(F)F)cc1Cl,35,0.7,0.8,20
CN(C)/C=C/C(=O)c1ccc(N2CCN(c3ncc(C(F)(F)F)cc3Cl)CC2)cc1,8,0.9,0.8,17
C=CCN1C(=NC(=O)CCCC(=O)O)SC2CS(=O)(=O)CC21 (stereo not drawn),11,0.9,0.8,24
CC(=O)NC(CC(C)C)C(=O)NC(=O)NCc1ccccc1 (stereo not drawn),20,0.8,1.1,-5
O=C(COc1ccccc1)NCc1cccs1,58*,0.4,0.8,22
Cc1c(N=Cc2nc3ccccc3[nH]2)c(=O)n(-c2ccccc2)n1C,9,0.9,0.9,6
COc1ccc(OC)c(C(=O)COC(=O)CNC(=O)C2CCCCC2)c1,22,0.8,1.3,-35
CC(C)(C)c1ccc(OCCCC(=O)NC2=NCCS2)cc1,65*,0.4,0.7,32
COc1ccc(C(O)c2nc3ccccc3s2)cc1 (stereo not drawn),62*,0.4,0.6,39
CCN(Cc1ccncc1)C(=O)C1CCN(S(=O)(=O)c2cccs2)CC1,80*,0.2,0,99*
CN(C)S(=O)(=O)c1ccc(C(=O)Nc2ccnn2C2CCCCC2)cc1,-4,1,0.4,63*
Cc1nn(Cc2ccc(F)cc2)c(C)c1NC(=O)c1cnn2c1NC(c1ccccc1)CC2C(F)(F)F (stereo not drawn),32,0.7,0.3,67*
CC(C)(C)C(=O)C(Cc1ccccc1Cl)n1cncn1 (stereo not drawn),60*,0.4,0.9,12
COc1ccc2c(c1)c1ncnc(N3CCN(Cc4ccc5c(c4)OCO5)CC3)c1n2C,22,0.8,0.2,82*
CCOC(=O)C1CCN(C(c2cc3ccc(C)cc3[nH]c2=O)c2nnnn2C2CCCCC2)CC1 (stereo not drawn),79*,0.2,0.2,84*
Cc1ccc(NC(=O)CCC(=O)NNC(=O)Cc2ccccc2)cc1C,25,0.7,1.1,-10
CCN(CC)S(=O)(=O)c1cccc(-c2nnc(SCC(=O)NC)n2CCc2ccccc2)c1,45,0.6,0.6,38
Cc1cc(C(=O)NC2CCCc3ccccc32)c(C)o1 (stereo not drawn),30,0.7,0.3,70*
CCn1c(CSc2nnc(C)n2-c2ccccc2)nc2cc(S(=O)(=O)N(C)C)ccc21,-2,1,0.3,66*
CN(c1ccccc1)S(=O)(=O)c1cccc(NC(=O)Cn2cnc3ccccc3c2=O)c1,62*,0.4,0.1,94*
CC(=O)Nc1c2c(nn1-c1ccc(C)cc1C)CSC2,12,0.9,1,-3
CC1CCCCC12NC(=O)N(CC(=O)Nc1sc3c(c1C(N)=O)CCC3)C2=O (stereo not drawn),23,0.8,0.3,70*
N#CC1=C(N)OC2=C(C(=O)CCC2)C1C1C=CCCC1 (stereo not drawn),84*,0.2,0.3,73*
COc1ccccc1OCc1nc2ccccc2[nH]1,74*,0.3,0.7,26
SMILES,CYP2C19 inh,CYP2C19 activ,CYP2C9 activ,CYP2C9 inhib
Cc1nc(-c2ccccc2)sc1C(=O)CSc1ccccc1,4,1,0.2,80*
CC#CCCCC(=O)Nc1ccccc1C(=O)O,-9,1.1,0.8,23
O=C(c1ccc2c(c1)OCCO2)C1CCN(S(=O)(=O)c2ccccc2F)CC1,40,0.6,1.1,-10
O=C(NCCNS(=O)(=O)c1ccccc1)c1cc(OCC(F)(F)F)ccc1OCC(F)(F)F,25,0.8,0.9,6
O=c1[nH]c2ccccc2nc1C(Cl)c1ccccc1 (stereo not drawn),27,0.7,1.1,-12
Cc1ccc(C)c2[nH]c(=O)c(CN(Cc3ccc4c(c3)OCO4)Cc3nnnn3Cc3ccco3)cc12,38,0.6,0.2,75*
CCN1CCCC1CN(Cc1cc2cc(OC)ccc2[nH]c1=O)C(=O)NCc1ccccc1 (stereo not drawn),12,0.9,0.7,28
COc1cccc(OC)c1OCCCCCc1c(C)n[nH]c1C,86*,0.1,0.7,32
COc1ccc(C2C(C(=O)OCC(=O)NC(C)(C)C)CCC(=O)N2c2ccc(C)cc2)cc1OC (stereo not drawn),13,0.9,0.7,26
COc1ccc2cc(CCNC(=O)c3ccc(Br)o3)c(=O)[nH]c2c1,51*,0.5,0.8,25
Cc1cc(S(=O)(=O)NCCCN2CCOCC2)ccc1F,29,0.7,1.1,-7
COc1ccc(C(=O)NCCC(C)C)cc1S(=O)(=O)N1CCOCC1,17,0.8,0.7,30
COc1ccc(NC(C)=O)cc1NC(=O)CSc1nnc(-c2ccc(F)cc2)n1N,2,1,1,5
C=CCn1c(C(C)NC(=O)COC)nc2ccccc21 (stereo not drawn),10,0.9,0.8,16
CCCCCCOC(=O)CCn1[nH]c(=O)c2ccccc2c1=O,56*,0.4,0.5,54*
COC(=O)CSc1nnc(-c2ccc3c(c2)OCO3)n1C,3,1,0.9,6
O=C(CS(=O)(=O)c1cccc(Cl)c1)Nc1ccccc1Cl,78*,0.2,1.7,-71
Cc1cc(C(=O)OCC(=O)Nc2ccc(F)cc2)c(C)o1,61*,0.4,1.1,-10
CC(C)NC(=O)NC(=O)CSc1nnc(COc2ccccc2Cl)o1,14,0.9,0.7,28
CCn1c(=O)cc(SCC(=O)N2CCC(C)CC2)c2ccccc21,38,0.6,2.7*,-170
COc1ccc(NC2c3ccccc3C(=O)N2c2ccccn2)cc1Cl (stereo not drawn),76*,0.2,0.4,61*
COC(=O)CC(NC(=O)c1ccco1)c1cccc2ccccc12 (stereo not drawn),64*,0.4,0.8,21
CCCCOc1cccc(NC(=O)CSc2nccn2C)c1,31,0.7,1,0
Cc1cc(C)cc(NC(=O)N2CCCC2C(=O)Nc2ccc(-n3cnnn3)c(C)c2)c1 (stereo not drawn),96*,0,0.9,10
O=C(NC(NC(=O)c1ccccc1)c1ccccc1)c1ccccc1,8,0.9,1,4
SMILES,CYP2C19 inh,CYP2C19 activ,CYP2C9 activ,CYP2C9 inhib
COc1ccc(N(CC(=O)N2c3ccccc3CC2C)S(=O)(=O)c2c(C)noc2C)cc1 (stereo not drawn),88*,0.1,0.1,92*
CCOC(=O)Cc1c(C)c2c(O)cc(O)cc2oc1=O,31,0.7,0.9,9
COC(=O)C1=C(C)N(C)C(=O)NC1c1cc(Cl)c(O)c(OC)c1 (stereo not drawn),36,0.6,0.4,56*
COc1ccc(/C=C2\C(=O)N(Cc3ccc(F)cc3)CC(=O)N2Cc2ccccc2)cc1,72*,0.3,0.1,88*
Cc1ccc(S(=O)(=O)N(C)c2ccc(OCC(=O)NCc3ccco3)cc2)cc1,16,0.8,0.1,93*
COc1ccc(N2C(=O)CC(N3CCOCC3)C2=O)cc1 (stereo not drawn),-12,1.1,1.1,-5
Cc1ccc(C)c(NC(=S)NNC(=O)c2ccco2)c1,0,1,0.6,41
